# In PubChem BioAssay AID686978 (National Center for Advancing Translational Sciences (NCATS), 2013):
# Screen size: about 420,000 compounds; about 64,000 (15%) were called active. Roughly 27% stayed inconclusive and do not appear here. A selection follows. Values without a mark were called inactive. The call rests on the fitted dose curve; in most records, active means well fitted inhibition curve with a large enough effect; inconclusive means small, poorly fitted or top-dose-only effect; inactive means flat fitted curve, though single readings scatter.
# Test: qHTS for Inhibitors of human tyrosyl-DNA phosphodiesterase 1 (TDP1): qHTS in cells in absence of CPT; further: nearly all actives have a fitted effect of over 55% in size
# Settings: DT40 Tdp1-/- hTDP1 cells, no CPT, ATP luminescence, 48 h; activity change, negative = growth inhibition: at 46.2 µM (top of the series)
# Method in brief: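 Cells were dispensed at 400 per well, compounds added by pin tool, plates incubated ≥48 hr at 37 °C, then CellTiter-Glo added for 30 min at room temperature before luminescence reading. Line: DT40 Tdp1-/- complemented with hTDP1; camptothecin omitted.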
# On the % scale 0 is the no-effect control and ±100 the full control effect; potency means the concentration at half of the fitted maximal effect.
SMILES,"activity change, negative = growth inhibition [%]",Potency
COc1ccc(/C=C/c2noc(-c3ccccc3O)n2)cc1OC,-20.9,
CC(C)C(NC(=O)c1ccc(Cl)cc1)C(=O)O (configuration not stated),7.61,
CC(C)c1ccc(NS(=O)(=O)c2ccc3[nH]cc(C(=O)NC4CCCC4)c(=O)c3c2)cc1,-18,
COCCNC(=O)c1ccc(Cn2c(SCC(=O)NCC3CCCO3)nc3ccc(Br)cc3c2=O)cc1 (configuration not stated),2.84,
O=C(CN(C(=O)c1nsc(Cl)c1Cl)c1cccc(F)c1)NC1CCCC1,-10.5,
Cc1c(Cc2ccccc2)c(=O)oc2cc(OCC(N)=O)ccc12,-13.9,
O=C(NCCS(=O)(=O)N1CCN(c2ccccc2)CC1)c1ccco1,-3.54,
CCC1=Nc2cc(C(=O)NCCCOC(C)C)ccc2Sc2ccc(C)cc21,,0.517 µM (active)
Cc1ccc2cc(C)c(N3CCC(C)CC3)nc2c1,-35.6,
C#CCO[C@@H]1C[C@H](n2cnc3c(=O)[nH]c(NC(=O)C(C)C)nc32)O[C@@H]1CO,3.17,
COc1ccc(CCNC(=O)Cn2c(=O)n(-c3ccccc3)c(=O)c3c(C)c(C)sc32)cc1OC,-19.5,
O=C(COc1ccc(S(=O)(=O)NCc2ccccc2)cc1)N1CCOCC1,-18.6,
Cc1nc(N)nc(SCc2ccc([N+](=O)[O-])cc2)c1N,,25.9 µM (active)
N[C@@H](Cc1ccccc1)C(=O)N1CCOCC1,14.3,
CCOC(=O)c1c(C)c(C(=O)NCCc2ccc(S(N)(=O)=O)cc2)c(C)n1CC,-20.4,
O=C1c2cccc3c([N+](=O)[O-])ccc(c23)C(=O)N1CC1CCCO1 (configuration not stated),,5.8 µM (active)
CC1CC(C)CN(S(=O)(=O)c2ccc(C(=O)NN3CCOCC3)cc2)C1 (configuration not stated),1.46,
O=C1CCN(Cc2ccc([N+](=O)[O-])cc2)CCN1[C@H](CO)Cc1ccccc1,-29.7,
Cc1[nH]c(C)c(S(=O)(=O)N2CCN(c3cccc(C(F)(F)F)c3)CC2)c1C(=O)N1CCCCC1,,10.3 µM (active)
NC(=O)CSc1c[nH]c2ccccc12,-5.76,
COc1ccc(-c2ccc(OC(=O)NC3CCS(=O)(=O)C3)cc2)cc1 (configuration not stated),,8.2 µM (active)
Cc1ccccc1NC(=O)Cc1nc(COC(=O)CNC(=O)c2ccc(Cl)cc2Cl)cs1,-25.5,
CC(=O)c1ccc(NC(=O)Nc2ccc([N+](=O)[O-])cc2C)cc1,,16.4 µM (active)

SMILES,"activity change, negative = growth inhibition [%]",Potency
CC(=O)N(C)c1ccc(NC(=O)Nc2cccc3ccccc23)cc1,5.69,
COc1cccc(-c2ccc(SCC(=O)N3CCN(c4ccccc4)CC3)nn2)c1,,16.4 µM (active)
Cc1ccc(C(=O)N/C(=C\c2ccco2)C(=O)N2CCSCC2)cc1C,2.18,
CNc1cc(-c2c(OC)cccc2OC)ncn1,1.04,
Cc1ccn2c(-c3csc(Nc4ccc(C(=O)O)cc4)n3)c(C)nc2c1,-20.6,
COc1c(Cl)cc(C(=O)Nc2ccc(Cl)cn2)cc1Cl,-47.3,
CCOC(=O)CNC(=O)CSc1nc2cccnc2n1CC,-5.19,
CCOC(=O)c1cc2occc2n1CC(=O)NC1CCC(C)CC1 (configuration not stated),-7.14,
CC1(C)CC(=O)C2=C(C1)N=C1SCCC(=O)N1C2c1ccc(C(F)(F)F)cc1 (configuration not stated),-20.3,
CC(C)C1Nc2c(C(=O)O)cccc2C(Nc2ccccc2C(=O)O)C1(C)C (configuration not stated),3.53,
COc1ccc(C(=O)Nc2nncs2)c(OC)c1,-3.64,
Cc1cc2c3ccccc3[nH]c(=O)n2n1,-23.3,
COc1ccc(NC(=S)NCCN2CCC(C)CC2)cc1,18.1,
COc1ccccc1CNC(=O)COC(=O)c1cccs1,-1.27,
CC(Sc1nnc(-c2cccs2)n1C1CC1)C(=O)NCC1CCCO1 (configuration not stated),-3.43,
COC(=O)c1c(C(=O)OC)c(-c2cccc(C)c2)n2c1CS(=O)C2 (configuration not stated),-0.626,
O=C(Nc1cccc2cccnc12)c1cccc(Cl)c1,-25.7,
Clc1ccc(N/N=C/c2cccs2)nn1,-11.9,
COc1ccc(N=C2C=CC(=O)O2)cc1,,4.61 µM (active)
CCOC(=O)c1ccccc1OC(=O)Oc1ccccc1C(=O)OCC,-23.8,
CC(C)CNS(=O)(=O)c1ccc(C(=O)Nc2ccc3c(c2)OCO3)cc1,-21.9,
O=C(NCc1ccccc1)c1ccc(S(=O)(=O)Nc2cccc(C(F)(F)F)c2)cc1,-0.815,
COc1ccc(NC(=O)c2cnc(Nc3ccc(C)c(Cl)c3)c3ccccc23)cc1OC,10.1,

SMILES,"activity change, negative = growth inhibition [%]",Potency
COc1ccc(CCN(C)CCN2C(=O)c3ccccc3C2=O)cc1OC,-23.2,
Cc1nc2nc(C)c(NS(=O)(=O)c3ccc(C(C)(C)C)cc3)c(=O)n2[nH]1,-14.5,
O=C(Cn1nc(C(=O)O)c2ccccc2c1=O)Nc1ccc(F)cc1,14.5,
NC(=O)C1CCN(C(=O)COc2cccc3cccnc23)CC1,1.62,
CCOC(=O)C1(CCOC)CCN(Cc2ccc(C(=O)OC)cc2)CC1,-24.2,
CCC(C)NCC(=O)Nc1ccc([N+](=O)[O-])cc1C(=O)Nc1ccccc1F (configuration not stated),-23,
COC(=O)C1=C(NC(=O)C(C)(C)C)CCS1,-2.33,
CCN(CC)CCn1cnc2c1c(=O)n(CCOC(=O)c1cc(OC)c(OC)c(OC)c1)c(=O)n2C,0.412,
Cc1nc2nc(SCC(=O)c3ccccc3)[nH]c2cc1Br,-19.9,
Cc1ccc(Oc2nc(-c3ccccn3)nc3ccccc23)cc1,,18.4 µM (active)
OCc1ccc(OCCCOc2cccc3cccnc23)cc1,5.78,
COc1ccc(NC(=O)C(c2ccncc2)n2c(=O)c(-c3cc4ccccc4[nH]3)nc3ccccc32)cc1 (configuration not stated),,18.4 µM (active)
FC(F)(F)c1ccc2nnc(-c3c(Cl)cccc3Cl)n2c1,-12.2,
O=C(CCn1nnnc1CN1CCOCC1)N1CCC(c2ccccc2Cl)C1 (configuration not stated),-9.44,
COc1ccccc1CCCNC(=O)C1CCC(=O)N(CCN2CCOCC2)C1 (configuration not stated),19,
O=C(NNC1=NCCC1)c1cccc(S(=O)(=O)N2CCCCC2)c1,-5.16,
CCOc1ccc(C(=O)Nc2ccncc2)cc1,,18.4 µM (active)
S=C(Nc1cccnc1)Nc1ccccn1,-7.96,
O=C(OCCOc1ccccc1F)c1cc(S(=O)(=O)N2CCOCC2)ccc1F,-13.6,
CCCCNS(=O)(=O)c1ccc(S(=O)(=O)n2cnc3ccccc32)cc1,2.54,
CCC(c1nnnn1Cc1ccco1)N(Cc1cc2cc(OC)ccc2[nH]c1=O)C1CCCCC1 (configuration not stated),,23.1 µM (active)
